Results on 40 molecules are retold here after PubChem BioAssay (Tox21).

Inconclusive results are not listed. Entries that show only a call come without a potency. Activity calls are given as the source filed them. Calls follow the shape of the dose curve; as a rule, active = well fitted inhibition curve with a large enough effect in the repeat runs; inconclusive = weak or mixed curves; inactive = flat fitted curve, though single readings scatter.
Potency is read from the fitted curve at half-maximal effect.

Sequence of Luciferin 4-monooxygenase (Photinus pyralis) (P08659 whole entry, looked up): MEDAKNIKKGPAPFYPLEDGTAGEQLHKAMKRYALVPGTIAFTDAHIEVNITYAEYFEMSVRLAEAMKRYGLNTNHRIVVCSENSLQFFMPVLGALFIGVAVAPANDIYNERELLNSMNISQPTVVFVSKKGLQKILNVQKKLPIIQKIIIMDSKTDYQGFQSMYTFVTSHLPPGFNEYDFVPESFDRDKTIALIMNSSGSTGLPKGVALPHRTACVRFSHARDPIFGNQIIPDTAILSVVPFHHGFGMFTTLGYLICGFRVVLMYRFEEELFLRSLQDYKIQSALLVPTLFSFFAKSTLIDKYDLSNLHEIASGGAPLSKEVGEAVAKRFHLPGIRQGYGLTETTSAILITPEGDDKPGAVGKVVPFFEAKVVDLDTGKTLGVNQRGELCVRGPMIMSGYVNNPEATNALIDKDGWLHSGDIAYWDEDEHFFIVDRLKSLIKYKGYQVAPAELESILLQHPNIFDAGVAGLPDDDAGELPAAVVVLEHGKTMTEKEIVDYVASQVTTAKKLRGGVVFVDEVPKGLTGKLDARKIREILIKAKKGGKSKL

This experiment has as its target Luciferin 4-monooxygenase (Photinus pyralis) (UniProt P08659). The experiment can be described thus: qHTS assay to identify small molecule inhibitors of firefly luciferase (AID 1224835). Also: nearly all actives have a fitted effect of over 25% in size. The conditions noted are these: purified P. pyralis luciferase, luminescence inhibition; series mostly up to 115 µM. An excerpt:
U.S. Tox21 Program National Center for Advancing Translational Sciences [NCATS] NIH Chemical Genomics Center [NCGC] U.S. Environmental Protection Agency [EPA] National Institutes of Environmental Health Sciences [NIEHS] National Toxicology Program [NTP] U.S. Food and Drug Administration [FDA] Tox21 Assay Overview: Firefly (Photinus pyralis) luciferase is one of the most commonly used transcriptional reporters. Firefly luciferase reporter-gene assays are generally considered one of the most sensitive assay types (Wood, 1995; Wood, 1998). However, it was initially observed, in 1991, by Thompson et al., that compounds that resemble the substrates of firefly luciferase (FLuc) can act as competitive inhibitors of the enzyme, and that these compounds, upon interaction with luciferase in the cell, can actually stabilize the protein and increase its half-life. Previous profiling work by other groups to determine the prevalence of compounds that affect FLuc enzymatic activity (PubChem AID 411) identified that ~3% of the MLSMR library (then at ~72K) inhibited FLuc. […] Thus the Tox21 10K library is profiled for activity against FLuc using a biochemical assay of purified FLuc and KM concentrations of FLuc substrates (D-luciferin and ATP).
These assay plates were then treated with 23nL of compound or DMSO using a Kalypsys pin tool, which allows for delivery of a 6-point interplate titration of each compound to the assay plate (quantitative HTS.) 1 uL of firefly luciferase mix (containing 50 mM Tris acetate, pH 7.6, 0.04 uM P. pyralis luciferase, 0.01% Tween, 0.05% BSA and dH2O) was then delivered by FRD to each well. Luciferase activity was then measured using a ViewLux CCD imager.
For orientation: qHTS replaces the single test concentration by a dilution series.
Turning to `Cc1nnc(SCC2=C(C(=O)O)N3C(=O)[C@@H](NC(=O)Cn4cnnn4)[C@H]3SC2)s1`, the Potency entry was “inactive”.

In the case of `OCc1ccccc1O`, the Potency entry is “inactive”. With `CN1[C@@H]2CC[C@H]1CC(OC(=O)c1c[nH]c3ccccc13)C2` (stereo not given in full) the entry was “inactive”; with `CCC(=O)c1ccc2c(c1)N(CCCN(C)C)c1ccccc1S2`, “inactive”.

Turning to `Cc1ccsc1C(=CCCN1CCC[C@@H](C(=O)O)C1)c1sccc1C`, the Potency entry was “inactive”.

As for `CC(=O)O[C@H]1CC[C@@]2(C)C(=CC[C@@H]3[C@@H]2CC[C@]2(C)C(C(C)=O)=CC[C@@H]32)C1`, the Potency result is “inactive”. Regarding `CCN(CC)CCNC(=O)COc1ccc(Cl)cc1`, the Potency result was “inactive”. As for `CCOC(=O)c1ccccc1O`, the entry is “inactive”. As for `CC1(C)O[C@@H]2C[C@H]3[C@@H]4CCC5=CC(=O)CC[C@]5(C)[C@@]4(F)[C@@H](O)C[C@]3(C)[C@]2(C(=O)CCl)O1`, the entry is “inactive”. Take `CC1=NN(c2cc(Cl)c(S(=O)(=O)O)cc2Cl)C(=O)C1N=Nc1ccc(S(=O)(=O)O)cc1` (stereo not given): the Potency result was “inactive”. With `CCCCc1ccc2nc(NC(=O)OC)[nH]c2c1` the figure was 3.47 µM (active); with `CCOc1ccc(OCC)c(Cl)c1`, “inactive”.

Take `O=C1CCCCCCCCCCC(=O)OCCO1`: the Potency entry is “inactive”.

`CC/C=C\CCOC(=O)CCCCC`: the Potency result was “inactive”.

On to `CCCOCCC`, for which the Potency entry is “inactive”. In the case of `O=C1CCC(C2CCCCC2)CC1`, the Potency entry was “inactive”. On to `NS(=O)(=O)c1cc(-c2nn[nH]n2)c(NCc2cccs2)cc1Cl`, for which the Potency result is “inactive”.

Turning to `CC(C)(C)c1ccc(OC(=O)c2ccccc2O)cc1`, the Potency was 1.78 µM (active).

For the molecule `Cc1cccc(C)c1NC(=O)CN1CCCCCC1`, the Potency entry was “inactive”. As for `O=C(O)c1cccc(Cl)c1Cl`, the entry is “inactive”. As for `CC(C)C(=O)OCC(C)(C)C(O)C(C)C` (stereo not given), the entry is “inactive”. With `COc1cc(Cl)ccc1Cl` the entry was “inactive”. For `CCN(O)CC`, the Potency entry was “inactive”. Regarding `CC(=O)N(CC(O)CN(C(C)=O)c1c(I)c(C(=O)NCC(O)CO)c(I)c(C(=O)NCC(O)CO)c1I)c1c(I)c(C(=O)NCC(O)CO)c(I)c(C(=O)NCC(O)CO)c1I` (stereo not given), the Potency result is “inactive”. With `CN1CCN(N)CC1` the entry was “inactive”. On to `Cc1c[nH]c(=S)[nH]c1=O`, for which the Potency result is “inactive”. Consider `O=c1[nH]cnc2c1ncn2[C@@H]1O[C@H](CO)[C@@H](O)[C@H]1O`, for which the Potency entry was “inactive”.

For `O=C(C(Cl)Cl)N1CCOC12CCCCC2`, the Potency entry is “inactive”. Turning to `COC(C)CCO` (stereo not given), the Potency entry is “inactive”. As for `Cc1ncc(CO)c(CN)c1O`, the entry is “inactive”; as for `CC(=O)Oc1cc(C(C)C)c(OCCN(C)C)cc1C`, “inactive”. With `CC(C)C(=O)OC/C=C/c1ccccc1` the figure was 71 µM (active).

As to `COC(=O)N[C@H](C(=O)N[C@@H](Cc1ccccc1)[C@@H](O)CN(Cc1ccc(-c2ccccn2)cc1)NC(=O)[C@@H](NC(=O)OC)C(C)(C)C)C(C)(C)C`, the Potency result was “inactive”. With `O=C(O[C@@H](C(=O)O)[C@@H](OC(=O)c1ccccc1)C(=O)O)c1ccccc1`, the Potency result is “inactive”. For the molecule `C[C@]12CCC(=O)C=C1CC[C@@H]1[C@@H]2CC[C@@]2(C)[C@H]1CC[C@]2(O)C(=O)CO`, the Potency result is “inactive”. Take `OCC(CBr)(CBr)CBr`: the Potency is 70.7 µM (active). Take `FC(F)(F)C(Cl)(Cl)Cl`: the Potency entry was “inactive”. As for `CCC(=O)O[C@]1(C(=O)SCF)[C@H](C)C[C@H]2[C@@H]3C[C@H](F)C4=CC(=O)C=C[C@]4(C)[C@@]3(F)[C@@H](O)C[C@@]21C`, the entry is “inactive”.

On to `CNCCC(Oc1ccccc1OC)c1ccccc1` (stereo not given), for which the Potency result was “inactive”.

Turning to `CCc1cc(Cl)c(OC)c(C(=O)NC[C@@H]2CCCN2CC)c1O`, the Potency result was “inactive”.
